Screens: PubChem BioAssay, NMMLSC
LAP4-GFP MLPCN – modulators of TOR pathway LAP4-GFP in S. cerevisiae | S. cerevisiae LAP4-GFP multiplex, flow cytometry GFP, 3 h; median GFP as percent of DMSO wells | 0.34% of 320,000 active | GFP response vs DMSO, % at 10 µM;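 active means GFP response vs DMSO above a set limit, about the screen mean plus 3 SD, cut at about 150% in these data; inconclusive means under 70 cell events counted for the yeast strain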
MEP2-GFP yeast – modulators of TOR pathway MEP2-GFP in S. cerevisiae; 0.51% of 330,000 active; S. cerevisiae MEP2-GFP strain, flow cytometry GFP, 3 h; 100% = DMSO control level; GFP response vs DMSO, % at 10 µM;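 active means GFP response versus DMSO above a set limit, roughly screen mean plus 3 SD, cut at about 180% in these data; inconclusive means fewer than 70 cells counted for a yeast strain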;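 further: median GFP fluorescence of the barcode-gated MEP2-GFP cells per well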
CIT2-GFP yeast – modulators of TOR pathway CIT2-GFP in S. cerevisiae | S. cerevisiae CIT2-GFP strain, flow cytometry, 3 h; 100 means same as DMSO wells | GFP response vs DMSO, % at 10 µM | 0.065% of 320,000 active;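 active means GFP response relative to DMSO above a set limit, near the screen mean plus 3 SD, cut at about 150% in these data; inconclusive means Fewer than 70 cells measured for a yeast strain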;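 further: ratio of well median GFP fluorescence to mean of DMSO wells on the plate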
Efflux pump inh – antifungal efflux pump inhibition, Nile Red retention | S. cerevisiae Candida pump triplex | inhibition, % at 10 µM | 0.44% of 330,000 active;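 active means plate passing quality check with inhibition over a set limit, or well fluorescence over plate mean plus 4 SD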;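 further: Nile Red retained in pooled yeast measured as flow cytometry median fluorescence; 0% = buffer negative control and 100% = Enniatin B positive control; higher means more Nile Red kept so more efflux inhibition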
RPL19A-GFP yeast – modulators of TOR pathway RPL19A-GFP in S. cerevisiae; AID 2025; 0.3% of 330,000 active; S. cerevisiae RPL19A-GFP strain, flow cytometry, 3 h; hits give low values; percent response vs DMSO, % at 10 µM;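 active means percent response vs DMSO below 50%; inconclusive means fewer than 70 events counted for the yeast strain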;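 further: median channel GFP fluorescence of the barcoded RPL19A-GFP strain; ratio of sample median GFP to plate DMSO average so 100% = DMSO; lower means less RPL19A-GFP as with rapamycin TOR inhibition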
AGP1-GFP MLPCN – modulators of TOR pathway AGP1-GFP in S. cerevisiae; S. cerevisiae AGP1-GFP multiplex flow cytometry, 3 h; GFP as percent of DMSO wells; GFP response vs DMSO, % at 10 µM; 0.02% of 320,000 active;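 active means GFP response relative to DMSO above a set limit, near screen average plus 3 SD, cut at about 150% in these data; inconclusive means fewer than 70 cells counted for the yeast strain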;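 further: median GFP channel fluorescence of the gated AGP1 strain per well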
* = called active by the depositor; u = inconclusive; x = no result shown; [ ] = another dose, or the depositor's remark. In the library only some 1.3% were active in any assay of this set; here they are far more common.

SMILES	LAP4-GFP MLPCN	MEP2-GFP yeast	CIT2-GFP yeast	Efflux pump inh	RPL19A-GFP yeast	AGP1-GFP MLPCN
Nc1ccc2c(c1)C(=O)c1ccccc1-2	104	98	105	0	96	106
CC(NC(=O)c1cc2c(=O)n3ccccc3nc2n(CC2CCCO2)c1=N)c1ccccc1 (configuration not stated)	57	207*[may fluoresce violet]	u	0	29*[may fluoresce violet]	u
CCOCCCn1c(=S)[nH]c2cc(C(=O)N3CCN(c4ccccc4)CC3)ccc2c1=O	107	99	108	0	105	110
Cc1nnc(NC(=O)c2cc3n(n2)C(C(F)(F)F)CC(C2CC2)N3)s1 (configuration not stated)	95	100	96	0	98	92
CC(C)c1ccc(NC(=O)CN2C(=O)NC3(CCCCCCC3)C2=O)cc1	98	103	105	0	100	101
CCCOc1c(Br)cc(C2C3=C(CCCC3=O)N(CC)C3=C2C(=O)CCC3)cc1OC	104	100	94	0	94	98
COc1ccc(C)cc1S(=O)(=O)N1CCCC(C(=O)N2CCN(c3ccccc3)CC2)C1 (configuration not stated)	102	98	104	0	102	103
CCOC(=O)c1ccc(N=Cc2nc3ccccc3n2C)cc1	98	96	97	0	98	100
N#CC1=C(N)OC2=C(CC/C2=C\c2ccccc2Cl)C1c1ccccc1Cl (configuration not stated)	97	105	98	0	109	98
CC(C)NC(=O)C(c1ccc(F)cc1)N(C(=O)CCC(=O)Nc1ccccn1)C1CCCCC1 (configuration not stated)	97	104	97	0	100	99
Cc1ccc(S(=O)(=O)CCC(=O)c2ccc(F)cc2)cc1	112	109	164*	0	94	123
O=C(c1ccc(N2CCCCC2)c([N+](=O)[O-])c1)N1CCOCC1	77	102	110	0	99	94
COc1ccc(-c2ccc3nnc(SCC(N)=O)n3n2)cc1	98	92	95	0	96	97
O=C(CN(Cc1ccccc1Cl)C(=O)c1csnn1)NCc1ccccc1	74	283*[may fluoresce violet]	u	0	98	22
Cc1ccccc1-n1nc2c(c1NC(=O)C(C)(C)C)CS(=O)(=O)C2	91	102	u	0	100	92
CCn1c(CCC(=O)Nc2nc3c(s2)CCCC3)nc2cc(S(=O)(=O)N(C)C)ccc21	75	250*[may fluoresce violet]	u	0	37*[may fluoresce violet]	u
CC(C)C(=O)NNc1ccc(C(F)(F)F)cn1	106	99	100	0	105	114
C/C(CC(=O)Nc1cc(C)ccn1)=N\NC(=O)c1cccc(F)c1	93	183*	91	0	70	14
Cc1ccccc1Oc1ncnc2oc(-c3ccccc3)cc12	92	267*	110	0	x	28
COCCCn1c(=N)c(C(=O)NC2CCCCC2)cc2c(=O)n3ccccc3nc21	u	232*[may fluoresce violet]	u	0	54	u
C=CCN1C(=O)c2ccccc2NC1c1cc(Br)cs1 (configuration not stated)	92	279*[may fluoresce violet]	u	0	55	23
O=Nc1ccc(O)c2ncccc12	114	105	103	0	94	105
N=c1c(C(=O)NCc2ccco2)cc2c(=O)n3ccccc3nc2n1Cc1ccccc1	97	131	u	0	67	23
CC(C)c1ccc2c(c1)C1(NN=C(c3ccccc3)S1)C(=O)N2 (configuration not stated)	171*	109	115	0	94	96
COc1ccc(NC(=O)C2C3C=CC(C3)C2C(=O)NCc2ccco2)c(OC)c1 (configuration not stated)	95	195*	102	0	63	27
COC(=O)C1=C(C)NC(C)=C(C(=O)OC)C1c1ccc(-c2cccc(Cl)c2Cl)o1	109	106	96	0	101	99
O=[N+]([O-])c1cc([N+](=O)[O-])c2cc3ccccc3nc2c1	189*	105	96	0	101	97
COc1ccc(Br)cc1S(=O)(=O)NCCCN1CCOCC1	98	72	100	0	92	81
O=C1Nc2ccc(Br)cc2/C1=C/C1CC=CCC1 (configuration not stated)	192*	91	97	0	79	90
